In PMC4336329 (PLoS ONE, 2015):
The campaign covered roughly 310,000 compounds. About 14,000 (4.5%) showed an effect of 50% or more. The effect is printed as a negative number. The sample as a whole holds a higher share of strong results than the screen did.

These compounds were tested against human ether-à-go-go-related gene (hERG) potassium channel (human, UniProt Q12809) (assay: primary screen, population patch clamp on CHO cells stably expressing hERG; higher = less effect of the substance).
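Also: peak tail current of the secondary pulse compared with the same well before compound.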

Chain of human ether-à-go-go-related gene (hERG) potassium channel (Q12809 whole entry, looked up): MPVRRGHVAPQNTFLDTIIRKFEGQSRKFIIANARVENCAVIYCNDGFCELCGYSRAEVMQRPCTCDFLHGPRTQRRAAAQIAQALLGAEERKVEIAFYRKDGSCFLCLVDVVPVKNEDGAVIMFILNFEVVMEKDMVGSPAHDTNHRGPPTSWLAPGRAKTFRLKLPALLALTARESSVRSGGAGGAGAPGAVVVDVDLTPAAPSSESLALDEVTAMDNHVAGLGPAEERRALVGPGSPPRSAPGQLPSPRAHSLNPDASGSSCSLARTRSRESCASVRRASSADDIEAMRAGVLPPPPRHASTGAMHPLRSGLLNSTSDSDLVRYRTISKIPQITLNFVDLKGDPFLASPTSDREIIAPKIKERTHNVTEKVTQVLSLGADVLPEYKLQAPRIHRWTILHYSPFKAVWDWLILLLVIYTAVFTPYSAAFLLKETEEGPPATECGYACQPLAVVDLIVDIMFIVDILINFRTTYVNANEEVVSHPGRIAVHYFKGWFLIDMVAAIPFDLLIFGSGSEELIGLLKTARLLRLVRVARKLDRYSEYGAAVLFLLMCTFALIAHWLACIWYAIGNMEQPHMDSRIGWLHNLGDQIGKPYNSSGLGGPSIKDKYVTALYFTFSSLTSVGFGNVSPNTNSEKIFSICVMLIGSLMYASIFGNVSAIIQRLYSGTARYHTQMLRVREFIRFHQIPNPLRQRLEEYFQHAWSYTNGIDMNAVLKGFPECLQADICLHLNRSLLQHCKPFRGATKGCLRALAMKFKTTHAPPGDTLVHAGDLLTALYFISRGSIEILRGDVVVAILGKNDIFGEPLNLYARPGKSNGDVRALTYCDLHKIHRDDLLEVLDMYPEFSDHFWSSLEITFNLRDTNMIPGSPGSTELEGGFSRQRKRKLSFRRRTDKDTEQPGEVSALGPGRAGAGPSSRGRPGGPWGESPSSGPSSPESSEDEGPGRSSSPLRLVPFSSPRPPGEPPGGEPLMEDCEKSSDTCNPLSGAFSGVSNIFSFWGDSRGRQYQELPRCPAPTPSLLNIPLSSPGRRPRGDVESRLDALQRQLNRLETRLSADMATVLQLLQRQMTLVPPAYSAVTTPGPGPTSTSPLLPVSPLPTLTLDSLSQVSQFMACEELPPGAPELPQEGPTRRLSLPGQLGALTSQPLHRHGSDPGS

Structure (SMILES) | hERG current change (%, negative = inhibition) at 10uM
COc1ccc(C)cc1NC(=O)C(Sc1nncn1C)c1ccccc1 (stereo not shown) | -3.91%
COc1ccc(Cl)cc1NC(=O)CN(C(=O)c1ccco1)C1CCCCC1 | -2.36%
COc1ccc(Nc2nccc(-c3ccc(C#N)cc3)n2)cc1 | 1.36%
CCCCc1ccc(NC(=O)CSc2nc(=O)n(CCN(C)C)c3c2CCC3)cc1 | -56.4%
CC(O)[C@@H](C(=O)N1CCNCC1)n1cc(CCCCN)nn1.Cl (stereo partly shown) | 14.3%
CN1CCN(c2ccc([N+](=O)[O-])cc2Cl)CC1 | -52.2%
Cc1cc(C(=O)OCC(=O)NC2CCS(=O)(=O)C2)c(C)n1-c1ccccc1 (stereo not shown) | -6.8%
Cc1ccc(S(=O)(=O)c2nc(S(C)(=O)=O)sc2N2CCC(C(N)=O)CC2)cc1 | 7.6%
Cc1nc(SCC(=O)NC2CC2)c2c(C)c(C)sc2n1 | 6.21%
CCOC(=O)C1(CC2CC2)CCN(Cc2cnc(N(C)C)s2)CC1 | -22.1%
CCC[C@@H]1CCCO[C@@](C(=O)NCc2ccccn2)(C(F)(F)F)C1 | -1.97%
O=C(CN1CCN(Cc2ccccc2)CC1)N/N=C/c1ccccc1F | -29.3%
COCCN1C(=O)N(c2ccccc2)C(=O)C1CC(=O)Nc1cc(OC)cc(OC)c1 (stereo not shown) | 14%
CCn1c(SCC(=O)c2cccs2)nnc1-c1ccco1 | -2.68%
N/C(=N\OC(=O)c1ccccc1)c1ccccn1 | 12.9%
O=S(=O)(Nc1ccccc1Cl)c1cc(NC(=S)NCCN2CCOCC2)ccc1Cl | 14%
COCCC1CCCCN1Cc1cn(-c2ccccc2)nc1-c1ccc2c(c1)OCO2 (stereo not shown) | -55.8%
O=C(C1CCCN1S(=O)(=O)c1cccc2cccnc12)N1CCn2c1nc1ccccc12 (stereo not shown) | -50.8%
COc1ccccc1N1CCN(C(=O)c2cc3c(=O)n4ccccc4nc3s2)CC1.Cl | -53.2%
Cc1oc(-c2ccccc2F)nc1CS(=O)(=O)CC(=O)N1CCc2ccccc21 | 12.4%
CC1=C(C(=O)OC(C)C)C(c2ccncc2)n2ncnc2N1 (stereo not shown) | 0.568%
CCc1nnc(NC(=O)C2CC(=O)N(CCc3ccc(F)cc3)C2)s1 (stereo not shown) | 4.54%
O=C(N/C(=C/c1cccc([N+](=O)[O-])c1)C(=O)N1CCOCC1)c1ccc(Br)cc1 | -46.6%

Structure (SMILES) | hERG current change (%, negative = inhibition) at 10uM
COCCn1c(-c2ccc(Br)cc2)csc1=Nc1cccnc1 | -14.2%
COc1ccc(C2=NN(C(=O)c3ccco3)C(c3cc4ccccc4nc3Cl)C2)cc1 (stereo not shown) | 8.45%
CCN(c1ccccc1)S(=O)(=O)c1ccc(Cl)c(NC(=O)CN2CCCCCC2)c1.O=C(O)C(=O)O | 10.1%
CC(=O)Nc1ccc(S(=O)(=O)NCC2CCC(C(=O)N3CC(C)CC(C)C3)CC2)cc1 (stereo not shown) | 5.39%
CC1CCN(C(=S)Nc2ccc(F)cc2)CC1 | 3.1%
CC(C)(C)c1ccc(-c2c(C#N)c(N)nc3c2CCCC3)s1 | -0.863%
Cc1c(C(=O)OCC(=O)c2ccc3c(c2)OCCO3)oc2ccccc12 | 4.75%
COc1ccc(CCNC(=S)NC2CCN(Cc3ccccc3)CC2)cc1 | -36.9%
CCCCN1C[C@H](C)[C@@H](CC(=O)NCc2ccccc2)C1=O | -10.5%
Cc1ccccc1NC(=O)CCC(=O)N/N=C/c1c[nH]c2ccccc12 | 2.16%
O=C(/C=C/c1ccccc1)N1CCC(c2ccccc2)C1 (stereo not shown) | -57.6%
CCOC(=O)c1nn(-c2ccccc2C)c(=O)cc1OCC(=O)N1CCN(c2ccccc2)CC1 | -24.6%
CC(C)Cc1nnc(NC(=O)CCC(=O)N2CCN(c3ccc(Cl)cc3)CC2)s1 | -3.51%
O=C(Nc1cccc([N+](=O)[O-])c1)N1CCN(c2ccccc2)CC1 | -38.7%
COCCOC(=O)c1c(NC(=O)COC(=O)c2ccc(C)o2)sc(C(N)=O)c1C | -10.9%
O=C(/C(=C/c1ccccc1Cl)c1ccccc1)N1CCOCC1 | -3.84%
CCOC(=O)c1cnn(CCOC(=O)c2ccccc2F)c1NC(=O)c1ccccc1F | -15.6%
CCCCOc1ccc(CSC2=NCCN2)cc1[N+](=O)[O-].Cl | -68.7%
Cc1ccc(OCC(=O)N2CCN(c3nnc(-c4ccc(C)cc4)c4ccccc34)CC2)cc1 | -49.3%
Cn1c(C(=O)NCc2cccnc2)cc2sc(Cl)cc21 | -43.9%
COc1ccc(/C=N/NC(=O)C2CC2)c(OC)c1OC | 12.9%
Nc1c(N(CCC2=CCCCC2)C(=O)COc2ccc(F)cc2)c(=O)[nH]c(=O)n1Cc1ccccc1 | -6.12%
Cc1ccc(-n2c(O)c(/C=N/NC(=O)c3ccncc3)c(=O)[nH]c2=O)cc1C | 9.71%

Structure (SMILES) | hERG current change (%, negative = inhibition) at 10uM
O=S(=O)(Nc1cc(F)ccc1F)c1cccc2nonc12 | -83.6%
COc1ccc(-c2cc(C(=O)N3CCN(Cc4ccc5c(c4)OCO5)CC3)on2)cc1OC | 2.8%
Cc1c(Cl)c([N+](=O)[O-])nn1CCCC(=O)Nc1cccc(Cl)c1 | -51.7%
CCc1cccc(C)c1NC(=O)Cn1nc(C)n2cccc2c1=O | 22.9%
Cc1ccnc(SCc2cc(=O)c(OC(=O)c3ccco3)co2)n1 | 4.97%
Cc1cc(C)c(NC(=O)C2CCCN2CCOC(=O)c2ccccc2)c(C)c1.Cl (stereo not shown) | -26%
Cn1c(=O)[nH]c2ccc([N+](=O)[O-])nc21 | 9.62%
Cc1noc(C)c1COc1ccc(C(=O)Nc2ncccc2O)cc1 | 11.5%
COc1ccc(S(=O)(=O)N(CCC#N)Cc2ccco2)cc1OC | 17.8%
CCOC(=O)c1c(CN(C)C)n(-c2ccccc2)c2cc(Br)c(O)cc12.Cl | -75.8%
O=C(Nc1cc([N+](=O)[O-])ccc1N1CCCC1)c1cccs1 | -65.4%
Cc1ccc(NC(=O)CSc2nnc(-c3ccoc3C)n2CCCN(C)C)cc1Cl | -69.3%
COc1ccc(NC(=O)CSCC(=O)N2CCN(C(=O)c3ccco3)CC2)cc1 | -55.1%
O=C1CC(N2CCN(C/C=C/c3ccccc3)CC2)C(=O)N1Cc1cccs1 (stereo not shown) | -74.8%
COc1ccc(CCNS(=O)(=O)c2ccc3oc(C(=O)O)c(C)c3c2)cc1OC | 0.0936%
CCOC(=O)c1sc(NC(=O)c2ccc(Cl)s2)cc1C | 3.03%
COc1ccccc1NC(=O)CSc1nc2sc3c(c2c(=O)n1-c1ccccc1)CCN(C)C3 | -26%
CC(C)N=c1cc2n(-c3ccc(Cl)cc3)c3ccccc3nc-2cc1Nc1ccc(Cl)cc1 | 35.9%
CN1CCN(CC(=O)Nc2nc3ccccc3s2)CC1.O=CO | -5.53%
CCOC(=O)C1CCCN(C2CCN(Cc3nc(-c4ccccc4)no3)CC2)C1 (stereo not shown) | -56.5%
CCCCCC(=O)Nc1cccc(C2=NOC3(C2)C[C@H](C(N)=O)N(C(=O)CCCCC)C3)c1 (stereo partly shown) | -70.7%
CN(C(=O)CSc1nnc(-c2ccc(Cl)cc2)n1CC1CCCO1)C1CCS(=O)(=O)C1 (stereo not shown) | -0.671%
CC(C#N)(NC(=O)CN1CCN(S(=O)(=O)c2ccccc2Cl)CC1)C1CC1 (stereo not shown) | 5.18%

Structure (SMILES) | hERG current change (%, negative = inhibition) at 10uM
CCOC(=O)c1[nH]cnc1C(=O)Nc1ccc(C)cc1 | 11.6%
CCCCOc1ccc(C(=O)OC2CC(C)N(C)CC2C)cc1 (stereo not shown) | -25.4%
CN(CC(=O)Nc1cccc(F)c1)C(=O)c1ccc(N2CCCCC2)c([N+](=O)[O-])c1 | -8.94%
CC(C)Oc1ccc(C(=O)NN2C(=O)NC3(CCCCC3)C2=O)cc1 | 1.38%
CCCn1c(=N)c(C#N)cc2c(=O)n3ccccc3nc21 | -9.89%
Cc1ccc(NC(=O)CSc2ccc(-c3ccco3)nn2)cc1 | -7.67%
O=C(C1CCCN(S(=O)(=O)c2ccc(Cl)cc2)C1)N(Cc1cccs1)C1CC1 (stereo not shown) | -63%
Cn1c(C(=O)NCCCN2CCCCC2)cc2sccc21 | -49%
O=C(CCc1nnc2ccc(N3CCC4(CC3)OCCO4)nn12)N1CCCCC1 | 16.7%
COc1cc(C)c(NC(=S)Nc2ccc(Cl)c(Cl)c2)cc1OC | 5.06%
CC1(c2ccc3c(c2)OCCCO3)NC(=O)N(CC(=O)NCCc2ccccc2)C1=O (stereo not shown) | -7.38%
CCN(CC)CCN1C(=O)c2ccccc2NC1c1ccccc1F (stereo not shown) | -46.3%
Cc1sc2ncnc(N3CCC(C(=O)NNC(=O)c4ccc(F)cc4)CC3)c2c1C | -21.9%
COc1ccc(OC)c(CN2CCN(S(=O)(=O)c3ccc(NC(C)=O)cc3)CC2)c1.O=C(O)C(=O)O | -3.01%
Cc1ccc(N2CC(C(=O)N3CCC4(CC3)CC(=O)c3ccccc3O4)CC2=O)cc1 (stereo not shown) | -71.6%
O=C(NC1CC1)c1ccc(-c2nc3ccccc3s2)s1 | 10.7%
CCc1cccc(C)c1NC(=O)COC(=O)c1ccc2c(c1)S(=O)(=O)c1ccccc1C2=O | -0.0165%
c1ccc(CCn2nnnc2CN2CCC(n3nnc4ccccc43)CC2)cc1 | -36.4%
Cc1ccc(S(=O)(=O)n2[nH]c(=O)c(CCO)c2C)cc1 | 8.83%
CCc1nnc(NC(=O)C2(C)COC(c3ccc(OC)cc3)OC2)s1 (stereo not shown) | 10.1%
CCN(CC)c1ccc(S(=O)(=O)N(CC)CC)cc1NC(=O)C1CCCC1 | -13.6%
O=C1N=C(N2CCCCC2)S/C1=C\c1ccc(Cl)cc1 | 9.15%
